# Source: PubChem BioAssay (NCI)
# This is part of a sample that, as a whole, favours compounds with a hit. Of some 79,000 tested, about 15% had one in any assay. A number with no mark means an inactive call. Activity calls are given as the source filed them. Cut-off read from the data, not from the text of the source: active = growth inhibition above about 70%; inactive = the rest.
# Legend:
# [1] = NCI Yeast Anticancer Drug Screen. Data for the rad50 strain (AID 155);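 note: 0% = growth of vehicle-only cultures of the same strain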; settings: S. cerevisiae rad50 strain growth inhibition; at 50.0 µM; stronger effect = higher value
# How it was run: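 Relative growth inhibition (compound vs vehicle) was measured in yeast with a defined repair-gene alteration.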
# [2] = NCI Yeast Anticancer Drug Screen. Data for the mec2-1 strain (AID 157); settings: S. cerevisiae mec2-1 strain, at 50.0 µM, stronger effect = higher value
# How it was run: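 Yeast mec2-1 mutant treated with compound. Readout: growth inhibition vs vehicle controls.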
# [3] = NCI Yeast Anticancer Drug Screen. Data for the sgs1 mgt1 strain (AID 161);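 note: 0% = growth of cultures given vehicle only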; settings: S. cerevisiae sgs1 mgt1 strain, at 50.0 µM, stronger effect = higher value
# How it was run: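 Genetically altered yeast, compound exposure, growth inhibition relative to vehicle.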
# [4] = NCI Yeast Anticancer Drug Screen. Data for the cln2 rad14 strain (AID 165);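 note: 0% = growth equal to vehicle treated cultures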; settings: S. cerevisiae cln2 rad14 strain, at 50.0 µM, stronger effect = higher value
# How it was run: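 cln2 rad14 yeast strain; compound exposure; growth inhibition read vs vehicle controls.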
# [5] = NCI Yeast Anticancer Drug Screen. Data for the bub3 strain (AID 167); settings: S. cerevisiae bub3 mutant strain, at 50.0 µM, stronger effect = higher value
# How it was run: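 Screening used yeast with an engineered genetic alteration affecting cell cycle control. Compound-exposed cultures were compared with vehicle cultures, and reduced growth was taken as inhibition.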
# [6] = NCI Yeast Anticancer Drug Screen. Data for the mlh1 rad18 strain (AID 175); settings: S. cerevisiae mlh1 rad18 strain growth inhibition; at 50.0 µM; stronger effect = higher value
# How it was run: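 Yeast w/ defined DNA-repair lesions; compound exposure; growth vs vehicle controls → % inhibition.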
Compound,growth inhibition [1],growth inhibition [2],growth inhibition [3],growth inhibition [4],growth inhibition [5],growth inhibition [6]
N#C/C(=C\c1cc(Br)cc(Br)c1O)c1ccc([N+](=O)[O-])cc1,-2.7%,-10.9%,-6.8%,17.1%,22.3%,-2.6%
CSc1cc(C)c(O)c(CO)c1,6.7%,2.9%,18.2%,-2.35%,12.7%,3%
CC(=O)Oc1ccccc1-c1cc2ccccc2oc1=O,-20.2%,20.8%,0.85%,5.15%,38.8%,11.8%
COC(=O)C(CCC1(C)OCCO1)=[N+]=[N-],-7.05%,0.95%,-15.1%,2.85%,-19.1%,-16%
CC(=O)Oc1cc(O)oc(=O)c1,33%,-14.8%,21.1%,19.3%,11.3%,13.1%
CCCCCCCCO[Si](OCCCCCCCC)(OCCCCCCCC)OCCCCCCCC,-24.6%,-26.3%,-16.8%,6.9%,-15.2%,-20.9%
CC(=O)OCC1OC(n2cc(CBr)nn2)C(OC(C)=O)C(OC(C)=O)C1OC(C)=O (configuration not stated),0.3%,4.9%,-24.1%,-13.6%,1.7%,-19.9%
O=C1CC(C(F)(F)F)(C(F)(F)F)O1,11.3%,19.4%,-8.75%,-58.2%,13.6%,-19%
COc1ccc2c(c1)c(=O)c1ccccc1n2/C=C/C(=O)O,-6%,-14.8%,-8.9%,3.75%,-3.05%,2.25%
COC(=O)C1OC1C(=O)OC (configuration not stated),-17.4%,-26.5%,1.15%,-28.9%,12.3%,1.6%
CCCCCCCCCCCCCCSc1ccc2ccccc2c1,-9.15%,9.3%,-2.7%,-20.2%,-8.65%,-20.3%
COc1ccc2c(c1)C1(C)CCCC(C)(CN=C=O)C1CC2 (configuration not stated),3.55%,14.4%,-4.75%,4.8%,-11.9%,-1.95%
C/C(=N/NC(=S)Nc1ccccc1Cl)c1cccc(/C(C)=N\NC(=S)Nc2ccccc2Cl)n1,39.4%,16.9%,39.8%,6.3%,32.1%,24.7%
O=C1OC(c2ccc(Cl)cc2)=N/C1=C\c1c(Cl)cccc1Cl,6.9%,-1.3%,11.9%,11.9%,5.9%,-13.7%
Cc1cc(OCCCCCCC[N+](C)(C)Cc2ccc([N+](=O)[O-])o2)c(C(C)C)cc1Cl,99.6% (active),99.8% (active),99.8% (active),99.6% (active),99.5% (active),99.7% (active)
COc1cc2c(cc1OC)C(N)CC2=O (configuration not stated),3.15%,1.4%,-7.25%,3.65%,0.5%,-75.3%
CCCSc1ncnc2c1ncn2COC(=O)NC,15.1%,-11.4%,5.2%,5.15%,11.3%,-2.8%
CCOC(=O)C(=CNC(=S)c1cccnc1)C(=O)OCC,-23.9%,-37.7%,-20.9%,-7.75%,-10%,-1.5%
COc1ccc(C(CC(=O)O)c2ccccc2)cc1 (configuration not stated),-31.4%,-42.6%,-2.55%,-14.4%,-29.8%,-28.6%
CC(=O)c1cccc(NC(=O)N2CCN(c3ccccc3)CC2)c1,11.4%,34%,20%,1.25%,23.9%,16.6%
CCOC(=O)C(C(=O)OCC)c1cnc2ccccc2c1Cl,-0.7%,-9.45%,6.55%,-40.5%,-4.5%,2.85%

Compound,growth inhibition [1],growth inhibition [2],growth inhibition [3],growth inhibition [4],growth inhibition [5],growth inhibition [6]
CC(C)OC1CC1,4.65%,-10.6%,-10.5%,4.9%,11.7%,-21%
COCCCn1c(-c2ccc(Cl)cc2)nn2c(=O)c3ccccc3nc2c1=O,20%,-1.75%,17.2%,10.2%,13.4%,7.45%
Clc1cc2nc(C3CCCO3)[nH]c2cc1Cl (configuration not stated),24.3%,2.15%,29.5%,5%,19.9%,55.2%
O=C(Cn1ccccc1=O)c1ccc(F)cc1,9.65%,-0.15%,0%,-18.6%,1.7%,-8.25%
COC1OC(COS(C)(=O)=O)C(OS(C)(=O)=O)C(OC(=O)c2ccccc2)C1OS(C)(=O)=O (configuration not stated),-6.25%,8%,-9.6%,1.15%,-0.85%,20.6%
CSc1n[nH]c(NC(=O)c2ccccc2Cl)n1,-0.9%,0.45%,1.5%,-33.2%,-3.1%,7.95%
c1ccc(CNn2nnc3ccccc32)cc1,16.6%,-14.4%,7.25%,3.15%,-2.95%,21.9%
O=C(NCCO)[C@H](O)[C@@H](O)[C@H](O)[C@H](O)CO,7.1%,-2%,-3.7%,16.1%,14.9%,15.2%
C=C(Cl)C(Br)(CCl)CCC(Cl)C(C)C (configuration not stated) (tested in a mixture with another compound),85% (active),86.3% (active),91% (active),91.5% (active),90.7% (active),73.8% (active)
CCN(CC)CCOc1ccccc1C(C)C,14.6%,7.5%,17.1%,19.5%,4%,25.1%
O=C(CCl)Oc1cccc([N+](=O)[O-])c1,0.6%,-11.2%,-7.05%,-8.45%,-17.5%,-20.4%
O=C(CCC(=O)NO)NO,1.4%,-12.6%,4.75%,-17.7%,-20.9%,-15.9%
C=CCN1C(SC)=NC(=O)C1(c1ccccc1)c1ccccc1,14.8%,9.95%,8.75%,-10.2%,10.2%,22.8%
CCOC(=O)COC(=O)C1C(C(N)=O)N(CC(=O)OCC)CCN1CC(=O)OCC (configuration not stated),1.85%,1.9%,-7.9%,-0.85%,-2.45%,2.25%
OCC(O)C(O)C(O)C(O)CN=Cc1ccccc1O (configuration not stated),-19.8%,7.9%,-10.7%,2.8%,-19.6%,-4.45%
O=c1[nH]c(=O)n(C2OC(CO)C(O)C2O)cc1NN=NCc1ccccc1 (configuration not stated),-10.1%,-13.7%,-11.2%,4.9%,-4.5%,-10.9%
O=C([O-])c1ccc(C(=O)[O-])cc1.O=C([O-])c1ccc(C(=O)[O-])cc1.[Mo+2].[Mo+2],-38.6%,18.1%,2.85%,9.1%,-11.8%,16.6%
CSc1nc(-c2ccccc2)c(C(=O)NC(C)CN2CCCCC2)s1 (configuration not stated),13.5%,5.15%,7.45%,11%,-3.2%,11.1%
O=C1CC(NC(=O)c2ccccc2)C(=O)O1 (configuration not stated),-5.75%,3.4%,18.8%,-31.1%,4.3%,-21.4%
Oc1ccc(Br)cc1C1Nc2ccccc2S1 (configuration not stated),0.65%,6.15%,0.4%,-28.3%,5.15%,-1.85%
O=C(NC1CC/C=C(/c2ccccc2)CC(Cl)C1)c1ccccc1 (configuration not stated),7.85%,4.9%,-8.9%,-3.5%,6.6%,-0.25%
